This is an account of results in PubChem BioAssay (EPA / NIEHS).

Results filed as inconclusive are left out. The source made the active and inactive calls. The calls were made as follows, unless noted: active = hit-call score of the fitted dose curve at least 0.9, where 1 is the maximum; inactive = score below 0.9.

Test [1] has as its target Myc proto-oncogene protein (Homo sapiens) (UniProt P01106). The experiment in a line: ATG_Myc_CIS: Attagene CIS-FACTORIAL HepG2 Assay for human Myelocytomatosis (Myc) Proto-Oncogene Transcription Factor (AID 2282990). Conditions: HepG2, Attagene cis-reporter transcription factor activity; actives raise or lower the signal. In outline:
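Read-out: fluorescent reporter mRNA fragments resolved by capillary electrophoresis after RT-PCR. Human HepG2 liver cells carried transfected cis-element reporter units and were dosed for 24 h. Gain or loss of signal fitted relative to DMSO baseline.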

A short description of test [2]: ATG_NRF2_ARE_CIS: Attagene CIS-FACTORIAL HepG2 Assay for human Nuclear Factor Erythroid 2 Related Factor 2 (NFR2) response to Antioxidant Response Elements (ARE) (AID 2282992). As to conditions: HepG2 Attagene ARE/NRF2 reporter, transcription factor activity; actives raise or lower the signal. In outline:
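Endogenous transcription factor activity in human liver HepG2 cells is tracked via a cis-element-driven reporter within a multiplexed set. mRNA induction is read by RT-PCR and capillary electrophoresis after 24 h, with DMSO as baseline.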

Test [3] is described as follows: ATG_Oct_MLP_CIS: Attagene CIS-FACTORIAL HepG2 Assay for human Octamer-Binding Transcription Factor (Oct) (AID 2282993). As to conditions: HepG2 Attagene cis-factorial Oct reporter, mRNA; actives raise or lower the signal. In outline: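 Cells of the HepG2 line express promoter-controlled reporter sequences whose mRNA levels, after 24 h treatment, are measured by RT-PCR and capillary electrophoresis. Increases and decreases are scored relative to DMSO.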

The nature of test [4]: BSK_3C_TissueFactor: BioMAP Diversity Plus: 3C Assay for Tissue Factor Biomarker Activity (AID 2282997). As to conditions: BioMAP 3C HUVEC, tissue factor biomarker readout; actives raise or lower the signal. In short, it runs like this: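 Tissue factor on primary human umbilical vein endothelium was read by ELISA 24 h after dosing, gain or loss relative to DMSO. Cytotoxicity ran alongside via SRB (0.1%, TCA-fixed, 560 nm).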

Test [5] in a line: BSK_3C_uPAR: BioMAP Diversity Plus: 3C Assay for Urokinase-type plasminogen activator receptor (uPAR) Biomarker Activity (AID 2282998). As to conditions: BioMAP 3C HUVEC, uPAR biomarker ELISA; actives raise or lower the signal. In short, it runs like this:
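Endothelial primary cells of human umbilical vein origin received test chemical; 24 h later uPAR was assayed by ELISA. Fitting was bidirectional, DMSO as negative control.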
In general terms: ELISA stands for enzyme-linked immunosorbent assay.

Test [6] can be described thus: BSK_3C_VCAM1: BioMAP Diversity Plus: 3C Assay for Vascular cell adhesion molecule 1 (VCAM1) Biomarker Activity (AID 2282999). As to conditions: BioMAP 3C HUVEC, VCAM1 ELISA, cytokine-stimulated; actives raise or lower the signal. In outline:
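HUVEC primary cells, 24 h compound exposure; VCAM-1 by ELISA; gain/loss of signal fitted bidirectionally vs DMSO baseline.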

The nature of test [7]: BSK_4H_Eotaxin3: BioMAP Diversity Plus: 4H Assay for Eotaxin 3 Biomarker Activity (AID 2283000).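 As to outcome: CCL26 protein level quantified by ELISA in parallel with SRB cytotoxicity check.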 Conditions: primary human endothelial cells (HUVEC); actives raise or lower the signal. In short, it runs like this: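 Human umbilical vein endothelial cells (BSK_4H system) dosed with test chemical; Eotaxin-3 (CCL26) measured by ELISA 24 h after dosing. Bidirectional curve fitting relative to DMSO negative control as baseline.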

Read-out in test [8]: Intercellular Adhesion Molecule 1 (ICAM1), ICAM1 (gene 3383)
Kind of test: BSK_3C_ICAM1: BioMAP Diversity Plus: 3C Assay for Intercellular Adhesion Molecule 1 (ICAM1) Biomarker Activity (AID 2283003). As to conditions: primary human endothelial cells (HUVEC); actives raise or lower the signal. In short, it runs like this:
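Using DMSO as baseline, bidirectional curve fitting was applied to ICAM-1 ELISA signals from HUVEC in the 3C system, measured 24 h after compound addition.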

Test [9] can be described thus: BSK_3C_Proliferation: Cell Proliferation Assessment in the BioMAP Diversity Plus: 3C Assay (AID 2283006).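 As to AC50: potency may reflect either rise or fall in cell number versus DMSO.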 Conditions: primary human endothelial cells (HUVEC). In outline: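 Measured here: sulforhodamine B (0.1%) staining of TCA-fixed sub-confluent umbilical vein endothelial cultures 48 h post-dosing, absorbance 560 nm. DMSO served as negative control and baseline; both signal gain and loss were modelled.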

Test [10] concerns the target Peroxisome proliferator-activated receptor gamma (Homo sapiens) (UniProt P37231). Kind of test: ATG_PPARg_TRANS: Attagene TRANS-FACTORIAL HepG2 Assay for human Peroxisome Proliferator-activated Receptor-gamma (PPARg) (AID 2283007; active = hit-call score of the fitted dose curve at least 0.9, where 1 is the maximum). In outline:
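Read-out: reporter mRNA induction, detected by fluorescence after RT-PCR and capillary electrophoresis. Transiently transfected human HepG2 liver cells carrying a chimeric NR-Gal4 construct were dosed for 24 h; activity was fitted upward relative to DMSO.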

Test [11] has as its target Nuclear receptor subfamily 1 group I member 2 (Homo sapiens) (UniProt O75469). Kind of test: ATG_PXR_TRANS: Attagene TRANS-FACTORIAL HepG2 Assay for human Pregnane X Receptor (PXR) (AID 2283008; active = hit-call score of the fitted dose curve at least 0.9, where 1 is the maximum). In short, it runs like this: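 HepG2 transfected (FuGene 6) with GAL4-UAS reporter units + PXR-Gal4 chimera; dosed 24 h. Total RNA → oligo(dT) RT → PCR → 6-FAM primer extension → HpaI cut → CE. Gain-of-signal vs DMSO.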

The target in test [12] is human RAR-related Orphan Receptor beta (RORb), RORB (gene 6096) (UniProt Q92753). Kind of test: ATG_RORb_TRANS: Attagene TRANS-FACTORIAL HepG2 Assay for human RAR-related Orphan Receptor beta (RORb) (AID 2283010; active = hit-call score of the fitted dose curve at least 0.9, where 1 is the maximum). In short, it runs like this:
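Multiplexed transcription-factor reporter assay: HepG2 cells transiently carrying NR-Gal4/GAL4-UAS constructs, 24 h treatment, mRNA quantified by RT-PCR plus capillary electrophoresis fluorescence; activity scored as induction over DMSO.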

In test [13] the target is human RAR-related Orphan Receptor gamma (RORg), RORC (gene 6097) (UniProt P51449). Kind of test: ATG_RORg_TRANS: Attagene TRANS-FACTORIAL HepG2 Assay for human RAR-related Orphan Receptor gamma (RORg) (AID 2283011; active = hit-call score of the fitted dose curve at least 0.9, where 1 is the maximum). In short, it runs like this:
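Reporter transcripts from a transfected RORg-GAL4 chimera in HepG2 cells were quantified 24 h after dosing by RT-PCR, 6-FAM labelling, HpaI digestion and capillary electrophoresis; increases over DMSO baseline were fitted.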

In test [14] the target is human Peroxisome Proliferator-activated Receptor alpha (PPARa), PPARA (gene 5465) (UniProt Q07869). The experiment in a line: ATG_PPARa_TRANS: Attagene TRANS-FACTORIAL HepG2 Assay for human Peroxisome Proliferator-activated Receptor alpha (PPARa) (AID 2283001; active = hit-call score of the fitted dose curve at least 0.9, where 1 is the maximum). In outline: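 Transient HepG2 transfection, GAL4-UAS reporters, NR-Gal4 chimeras; 24 h compound exposure. Readout: reporter transcripts by RT-PCR, 6-FAM primer extension, HpaI digest, capillary electrophoresis. Positive direction vs DMSO baseline.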

Test [15] deals with Cellular tumor antigen p53 (Homo sapiens) (UniProt P04637). Kind of test: ATG_p53_CIS: Attagene CIS-FACTORIAL HepG2 Assay for human p53 Transcription Factor (AID 2282994). As to conditions: HepG2 p53 cis-element reporter, Attagene mRNA; actives raise or lower the signal. In short, it runs like this: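 Steps: transfect HepG2 with multiplexed cis reporter constructs; dose chemicals 24 h; extract RNA, reverse-transcribe, PCR-amplify reporter sequences; FAM-label, HpaI-digest, resolve fragments by CE. Activity fitted both directions relative to DMSO.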

The target of test [16] is human Retinoic Acid Receptor beta (RARb), RARB (gene 5915) (UniProt P10826). The experiment in a line: ATG_RARb_TRANS: Attagene TRANS-FACTORIAL HepG2 Assay for human Retinoic Acid Receptor beta (AID 2283004; active = hit-call score of the fitted dose curve at least 0.9, where 1 is the maximum). In outline:
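Induction of reporter mRNA from a chimeric RARb-Gal4 construct was measured by RT-PCR, FAM labelling, HpaI digestion and capillary electrophoresis. Measurements followed 24 h compound treatment of transiently transfected human HepG2 liver cells, with DMSO as baseline.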

Test [17] concerns the target human Retinoic Acid Receptor gamma (RARg), RARG (gene 5916) (UniProt P13631). Kind of test: ATG_RARg_TRANS: Attagene TRANS-FACTORIAL HepG2 Assay for human Retinoic Acid Receptor gamma (RARg) (AID 2283009; active = hit-call score of the fitted dose curve at least 0.9, where 1 is the maximum). In outline:
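Gain-of-signal relative to DMSO is reported from fluorescent capillary electrophoresis of RT-PCR reporter products. These came from HepG2 cells expressing transfected RARg-GAL4 chimeras with UAS reporters, harvested 24 h after dosing.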

Chain of Cellular tumor antigen p53 (Homo sapiens) (P04637 whole entry, looked up, the tested form may be a part): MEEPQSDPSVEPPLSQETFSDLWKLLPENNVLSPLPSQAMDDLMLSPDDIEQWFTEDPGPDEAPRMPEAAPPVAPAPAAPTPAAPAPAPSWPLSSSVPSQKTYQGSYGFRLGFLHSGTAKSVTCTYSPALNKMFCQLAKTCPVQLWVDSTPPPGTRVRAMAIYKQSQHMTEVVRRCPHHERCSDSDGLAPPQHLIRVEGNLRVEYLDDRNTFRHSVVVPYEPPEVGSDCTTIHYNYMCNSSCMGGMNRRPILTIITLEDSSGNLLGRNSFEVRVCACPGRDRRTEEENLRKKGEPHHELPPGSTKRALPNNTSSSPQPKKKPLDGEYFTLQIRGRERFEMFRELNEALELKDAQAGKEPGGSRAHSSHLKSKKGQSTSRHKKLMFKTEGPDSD
Chain of Peroxisome proliferator-activated receptor gamma (Homo sapiens) (P37231 whole entry, looked up, the tested form may be a part): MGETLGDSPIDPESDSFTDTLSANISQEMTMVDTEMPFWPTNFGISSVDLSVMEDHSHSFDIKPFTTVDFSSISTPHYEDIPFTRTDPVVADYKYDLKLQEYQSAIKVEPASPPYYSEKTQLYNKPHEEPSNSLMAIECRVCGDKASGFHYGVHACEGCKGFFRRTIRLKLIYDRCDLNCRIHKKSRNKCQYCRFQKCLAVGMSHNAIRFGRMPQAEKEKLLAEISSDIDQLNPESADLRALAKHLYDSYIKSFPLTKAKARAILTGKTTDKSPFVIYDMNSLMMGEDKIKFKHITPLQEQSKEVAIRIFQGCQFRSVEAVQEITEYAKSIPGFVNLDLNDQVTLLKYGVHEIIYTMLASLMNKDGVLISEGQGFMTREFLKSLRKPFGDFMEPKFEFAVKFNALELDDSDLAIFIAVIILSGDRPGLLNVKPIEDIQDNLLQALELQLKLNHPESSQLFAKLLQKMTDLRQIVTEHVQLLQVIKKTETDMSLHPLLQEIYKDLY
Chain of human RAR-related Orphan Receptor gamma (RORg), RORC (gene 6097) (P51449 whole entry, looked up, the tested form may be a part): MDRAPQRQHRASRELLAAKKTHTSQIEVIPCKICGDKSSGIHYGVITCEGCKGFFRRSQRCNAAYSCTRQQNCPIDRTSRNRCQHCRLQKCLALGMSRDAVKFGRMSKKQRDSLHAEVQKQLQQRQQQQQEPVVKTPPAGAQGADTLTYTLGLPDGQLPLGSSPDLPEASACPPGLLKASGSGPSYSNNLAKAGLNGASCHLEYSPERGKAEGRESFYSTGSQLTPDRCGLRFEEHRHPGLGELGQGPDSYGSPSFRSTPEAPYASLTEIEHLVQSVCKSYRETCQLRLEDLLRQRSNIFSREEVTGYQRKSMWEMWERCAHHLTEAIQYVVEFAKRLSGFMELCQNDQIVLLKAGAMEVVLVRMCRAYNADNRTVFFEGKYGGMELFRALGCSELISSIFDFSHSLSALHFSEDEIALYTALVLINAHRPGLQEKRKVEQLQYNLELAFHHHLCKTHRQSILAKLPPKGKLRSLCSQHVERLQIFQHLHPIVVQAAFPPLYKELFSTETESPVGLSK
Chain of human Peroxisome Proliferator-activated Receptor alpha (PPARa), PPARA (gene 5465) (Q07869 whole entry, looked up, the tested form may be a part): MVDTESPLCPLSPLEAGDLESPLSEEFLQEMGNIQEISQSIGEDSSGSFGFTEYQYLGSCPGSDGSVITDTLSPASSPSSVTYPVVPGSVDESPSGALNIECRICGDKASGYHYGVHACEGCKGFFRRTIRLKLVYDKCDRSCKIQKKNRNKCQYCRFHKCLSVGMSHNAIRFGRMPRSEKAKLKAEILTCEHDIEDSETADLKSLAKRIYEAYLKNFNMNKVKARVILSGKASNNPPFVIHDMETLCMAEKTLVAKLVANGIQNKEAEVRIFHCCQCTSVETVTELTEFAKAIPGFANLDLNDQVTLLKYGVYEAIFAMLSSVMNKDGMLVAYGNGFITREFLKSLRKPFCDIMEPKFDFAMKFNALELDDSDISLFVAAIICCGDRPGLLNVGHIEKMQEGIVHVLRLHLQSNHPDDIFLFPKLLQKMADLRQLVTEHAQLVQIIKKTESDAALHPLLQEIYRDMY
Chain of human RAR-related Orphan Receptor beta (RORb), RORB (gene 6096) (Q92753 whole entry, looked up, the tested form may be a part): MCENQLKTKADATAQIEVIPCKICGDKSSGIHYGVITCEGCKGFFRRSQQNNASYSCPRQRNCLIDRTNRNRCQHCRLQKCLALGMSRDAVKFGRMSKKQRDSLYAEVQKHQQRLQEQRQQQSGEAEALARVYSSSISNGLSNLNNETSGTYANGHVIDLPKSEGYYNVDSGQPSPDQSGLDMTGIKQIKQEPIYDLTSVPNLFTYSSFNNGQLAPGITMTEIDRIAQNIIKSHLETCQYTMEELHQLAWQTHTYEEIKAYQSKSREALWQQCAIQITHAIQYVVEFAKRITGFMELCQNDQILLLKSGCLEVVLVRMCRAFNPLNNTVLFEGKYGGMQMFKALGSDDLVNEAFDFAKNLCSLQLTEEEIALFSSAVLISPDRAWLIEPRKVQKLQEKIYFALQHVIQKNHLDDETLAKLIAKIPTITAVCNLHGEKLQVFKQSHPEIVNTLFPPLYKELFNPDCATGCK
Chain of Myc proto-oncogene protein (Homo sapiens) (P01106 whole entry, looked up, the tested form may be a part): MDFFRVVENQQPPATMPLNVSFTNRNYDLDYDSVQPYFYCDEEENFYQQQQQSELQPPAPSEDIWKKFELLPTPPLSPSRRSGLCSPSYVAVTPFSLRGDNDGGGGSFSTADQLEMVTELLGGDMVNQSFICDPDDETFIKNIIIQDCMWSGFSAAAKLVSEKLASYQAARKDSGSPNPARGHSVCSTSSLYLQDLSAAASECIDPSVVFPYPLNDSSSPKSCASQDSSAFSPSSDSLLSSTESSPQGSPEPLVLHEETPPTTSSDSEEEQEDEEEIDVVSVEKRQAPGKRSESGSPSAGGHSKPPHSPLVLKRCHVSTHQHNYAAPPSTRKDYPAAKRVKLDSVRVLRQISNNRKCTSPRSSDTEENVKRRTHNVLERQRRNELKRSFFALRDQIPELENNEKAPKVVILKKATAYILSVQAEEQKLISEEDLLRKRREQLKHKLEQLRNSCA
Chain of Nuclear receptor subfamily 1 group I member 2 (Homo sapiens) (O75469 whole entry, looked up, the tested form may be a part): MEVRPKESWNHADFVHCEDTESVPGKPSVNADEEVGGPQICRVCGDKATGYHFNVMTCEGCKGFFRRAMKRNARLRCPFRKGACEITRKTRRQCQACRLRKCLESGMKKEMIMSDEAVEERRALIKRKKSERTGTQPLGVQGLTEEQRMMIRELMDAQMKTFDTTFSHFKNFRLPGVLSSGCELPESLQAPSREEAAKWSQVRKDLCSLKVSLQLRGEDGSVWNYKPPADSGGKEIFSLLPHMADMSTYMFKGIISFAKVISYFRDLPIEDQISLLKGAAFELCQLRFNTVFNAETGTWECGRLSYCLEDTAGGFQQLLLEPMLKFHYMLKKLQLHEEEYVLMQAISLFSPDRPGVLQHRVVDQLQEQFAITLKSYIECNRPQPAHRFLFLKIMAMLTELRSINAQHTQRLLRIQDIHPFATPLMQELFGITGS
Chain of human Retinoic Acid Receptor beta (RARb), RARB (gene 5915) (P10826 whole entry, looked up, the tested form may be a part): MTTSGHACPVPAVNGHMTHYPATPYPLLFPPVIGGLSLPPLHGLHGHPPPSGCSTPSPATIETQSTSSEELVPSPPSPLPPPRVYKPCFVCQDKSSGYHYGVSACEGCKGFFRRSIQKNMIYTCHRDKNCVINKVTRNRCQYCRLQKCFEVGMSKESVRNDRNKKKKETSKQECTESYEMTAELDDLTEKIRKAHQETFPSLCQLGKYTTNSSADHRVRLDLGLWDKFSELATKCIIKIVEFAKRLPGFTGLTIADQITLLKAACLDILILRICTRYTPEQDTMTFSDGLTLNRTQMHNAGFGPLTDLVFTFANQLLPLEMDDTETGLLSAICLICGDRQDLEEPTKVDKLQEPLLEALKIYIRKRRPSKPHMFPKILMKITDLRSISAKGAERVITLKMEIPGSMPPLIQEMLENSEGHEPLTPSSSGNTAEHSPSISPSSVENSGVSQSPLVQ
Chain of human Retinoic Acid Receptor gamma (RARg), RARG (gene 5916) (P13631 whole entry, looked up, the tested form may be a part): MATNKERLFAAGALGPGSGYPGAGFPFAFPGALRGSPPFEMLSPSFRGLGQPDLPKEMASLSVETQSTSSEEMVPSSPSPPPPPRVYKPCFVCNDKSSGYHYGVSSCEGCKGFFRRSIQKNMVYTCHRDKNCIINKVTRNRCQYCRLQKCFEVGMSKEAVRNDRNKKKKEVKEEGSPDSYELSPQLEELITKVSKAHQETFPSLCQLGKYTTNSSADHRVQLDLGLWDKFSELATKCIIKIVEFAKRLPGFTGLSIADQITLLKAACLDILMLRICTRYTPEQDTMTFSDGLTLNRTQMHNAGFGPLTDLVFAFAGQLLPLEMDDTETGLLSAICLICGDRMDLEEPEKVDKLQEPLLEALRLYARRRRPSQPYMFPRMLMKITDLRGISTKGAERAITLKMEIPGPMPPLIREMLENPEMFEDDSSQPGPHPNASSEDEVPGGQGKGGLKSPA

Regarding `O=C(NS(=O)(=O)/C=C/c1cccs1)c1ccc(F)cc1Br`, the outcome in test [1], in [3], in test [4], in test [5], in [6] and in test [7] was inactive. Besides, the outcome in test [8], in [12] and in test [13] was inactive. Besides, the AC50 in [2] was 44.7 µM (active); in test [9], 2.87 µM (active); in test [10] it was 21.6 µM (active); in test [11], 11.4 µM (active).
As for `S=c1[nH]c2ccccc2s1`, the compound was called inactive in test [1], in test [4], in [5], in [6], in test [7] and in [14]. For the same compound, the result in test [8], in test [9] and in test [13] was inactive. The AC50 in [2] was 54.9 µM (active); in test [3], 100 µM (active); in test [10], 9.31 µM (active); in test [11], 31.5 µM (active).
For `CCCCCCCCCC[N+](C)(C)[O-]`, the result in test [1], in [2], in test [3], in [15], in [4] and in test [5] was inactive. Further, the outcome in [6], in test [7], in test [8], in test [9], in test [10] and in [11] was inactive.
Consider `COC(=O)[C@H]1[C@H]2C[C@@H]3c4[nH]c5cc(OC)ccc5c4CCN3C[C@H]2C[C@@H](OC(=O)c2cc(OC)c(OC)c(OC)c2)[C@@H]1OC`, for which the compound was called inactive in test [1], in test [3], in [14], in test [8] and in test [10]. Further, the concentration at half-maximal activity (AC50) in test [2] is 45.5 µM (active); in [4], 10.4 µM (active); in test [5], 23.2 µM (active); in test [6], 11.4 µM (active); in [7], 25.7 µM (active); in [9], 16.9 µM (active).
For the compound `O=C1O[C@H]([C@H](O)CO)C(O)=C1O`, the result in test [1], in [2], in test [3], in test [15], in [4] and in test [5] was inactive. For the same compound, the result in [6], in test [7], in [8], in test [9], in test [12] and in test [13] was inactive.
For the compound `CC(C)(C)c1ccccc1`, the compound was classed as inactive in test [1], in test [2], in [3], in test [4], in test [5] and in test [6]. Also, the outcome in test [7], in test [14], in test [8], in test [9] and in test [12] was inactive.
`OCC(O)CO`: the result in test [4], in test [5], in test [6], in test [7], in test [8] and in test [9] was inactive.
Take `O=C(O)CC(O)(CC(=O)O)C(=O)O`: the outcome in test [4], in [5], in test [6], in test [7], in test [8] and in test [9] was inactive.
As to `CC(C)c1cccc(C(C)C)c1NC(=O)NS(=O)(=O)c1cc(C(C)(C)O)co1`, the outcome in test [1], in test [2], in test [3], in test [15], in [4] and in test [5] was inactive. Besides, the outcome in [6], in [7], in test [14], in [8], in [16] and in test [9] was inactive. Also, the compound was called inactive in [17], in [12] and in test [13]. The AC50 in [11] is 9.03 µM (active).

One may read the AC50 as the concentration at which the activity in the assay is half-maximal.
